Inconclusive results are not listed. The source made the active and inactive calls. Rule for the calls: active = hit-call score of the fitted dose curve at least 0.9, where 1 is the maximum; inconclusive = response in the unintended direction; inactive = score below 0.9.

The test deals with Estrogen receptor (Homo sapiens) (UniProt P03372). In words: CCTE_Deisenroth_AIME_384WELL_LUC_Inactive: CCTE's 384-well Estrogen Receptor Transactivation Assay without AIME metabolic competence (ERTA luciferase; metabolism negative), Deisenroth Lab (AID 2284038).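 Note: VM7Luc4E2 breast cells given medium preincubated 2 h with S9-free microspheres; hits raise estrogen receptor luciferase signal so potencies reflect agonists.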 On the procedure: CCTE_Deisenroth_AIME_384WELL (AIME metabolism assay) is a cell-based, single-readout assay that uses VM7Luc4E2, a human mammary gland/breast cell line, with measurements taken at 24 hour after chemical dosing in a 384-well plate.CCTE_Deisenroth_AIME_384WELL_LUC_Inactive is one of four assay components measured or calculated from the CCTE_Deisenroth_AIME_384WELL assay. It is designed to make measurements of luciferase induction, a form of inducible reporter, as detected with bioluminescence signals by luciferase-coupled ATP quantitation technology.CCTE_Deisenroth_AIME_384WELL_LUC_Inactive is a component of the CCTE_Deisenroth_AIME_384WELL assay that measures the effect of retroftting the VM7Luc ERTA assay with the Alginate Immobolization of Metabolic Enzymes (AIME) metabolism method. AIME is optimized to impart phase I hepatic metabolism using phenobarbital/beta-naphthoflavone induced hepatic S9 from male Sprague Dawley rats. Parent chemicals are incubated for 2 hours in the AIME assay prior to transfer to the VM7Luc ERTA assay plate. […] This endpoint evaluates reporter induction in metabolism negative mode. Using a type of inducible reporter in VM7Luc cells, gain-of-signal activity can be used to understand changes in the reporter gene as they relate to xenobiotic metabolism and the gene ESR1. This assay endpoint, CCTE_Deisenroth_AIME_384WELL_LUC_Inactive, was analyzed in the positive analysis fitting direction relative to 17beta-estradiol as the positive control in the ERTA assay. To generalize the intended target to other relatable targets, this assay endpoint is annotated to the nuclear receptor intended target family, where the subfamily is steroidal.
Sequence of Estrogen receptor (Homo sapiens) (P03372 whole entry, looked up): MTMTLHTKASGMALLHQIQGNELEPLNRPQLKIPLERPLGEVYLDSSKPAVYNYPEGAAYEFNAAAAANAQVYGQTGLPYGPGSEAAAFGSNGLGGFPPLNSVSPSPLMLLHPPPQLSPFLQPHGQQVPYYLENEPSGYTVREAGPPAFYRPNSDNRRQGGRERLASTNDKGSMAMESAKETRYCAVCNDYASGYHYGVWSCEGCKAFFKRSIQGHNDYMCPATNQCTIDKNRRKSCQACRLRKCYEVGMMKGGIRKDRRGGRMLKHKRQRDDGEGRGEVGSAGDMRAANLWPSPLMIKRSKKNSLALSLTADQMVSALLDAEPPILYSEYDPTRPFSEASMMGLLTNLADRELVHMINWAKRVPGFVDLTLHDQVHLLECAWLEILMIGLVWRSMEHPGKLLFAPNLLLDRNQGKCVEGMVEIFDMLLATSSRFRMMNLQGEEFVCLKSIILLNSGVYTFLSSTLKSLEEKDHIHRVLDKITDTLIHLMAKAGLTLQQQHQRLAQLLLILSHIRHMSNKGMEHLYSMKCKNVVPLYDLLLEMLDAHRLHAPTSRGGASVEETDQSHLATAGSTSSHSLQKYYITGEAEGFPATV
The AIME procedure consists of a preparative "pre-stamping" step using a barium chloride/poly-L-lysine (PLL) solution followed by "stamping" the lid in alginate-hepatic S9 (metabolism positive) or alginate-water (metabolism negative) to form microspheres. Once stamping is completed, the AIME lids are placed in duplicate microplates (metabolism positive or negative) containing chemical solutions and incubated for two hours to facilitate metabolic reactions. The conditioned medium, containing parent chemical or metabolites, is then transferred to the cell-based VM7Luc Estrogen Receptor Transactivation Assay (ERTA) for 24 hours. A typical experimental design tests a 10-point concentration series (0.002 - 200 uM) for 8 compounds (96-well format)1 or 32 compounds (384-well format)2 in single technical replicate. AIME assay controls include trans-stilbene (bioactivated control) and ethylparaben (bioinactivated control). ERTA assay plate controls include 17-beta estradiol (positive control) and DMSO (solvent control). Experiments typically comprise a minimum of four experimental replicates (n=4).
As to `N#Cc1c(Cl)cccc1Cl`, the compound was classed as inactive.
In the case of `CCOC(=O)C(C)OC(=O)c1cc(Oc2ccc(C(F)(F)F)cc2Cl)ccc1[N+](=O)[O-]` (centres undefined), the compound was called inactive.
The AC50 is the concentration giving half of the maximal activity seen. Consider `CC1(C)CON(Cc2ccccc2Cl)C1=O`, for which the AC50 is 73.1 µM (active).
In the case of `CC1(C)C(C=C(Cl)Cl)C1C(=O)OC(C#N)c1cccc(Oc2ccccc2)c1` (centres undefined), the AC50 is 57.9 µM (active).
In the case of `CC(C)=CC1C(C(=O)OCc2coc(Cc3ccccc3)c2)C1(C)C` (centres undefined), the call was inactive.
Consider `COP(=S)(OC)SCn1nnc2ccccc2c1=O`, for which the call was inactive.
Take `CN=C=S`: the call was inactive.
Turning to `COC(=O)NS(=O)(=O)c1ccc(N)cc1`, the compound was called inactive.
With `COc1cc(OC)nc(NC(=O)NS(=O)(=O)c2ncccc2OCC(F)(F)F)n1`, the compound was called inactive.
On to `COc1ccc(-c2ccccc2)cc1NNC(=O)OC(C)C`, for which the outcome was inactive.
The same measure, in the same setting: as for `COCc1cnc(C2=NC(C)(C(C)C)C(=O)N2)c(C(=O)O)c1` (centres undefined), the entry is “inactive”; as for `Cc1ccc(N=CN(C)C=Nc2ccc(C)cc2C)c(C)c1`, “inactive”.
On the same count and under the same terms, to `O=C(Nc1ccccc1-c1ccc(Cl)cc1)c1cccnc1Cl` belongs “inactive”.
For the compound `C=C(C)CN(CC)c1c([N+](=O)[O-])cc(C(F)(F)F)cc1[N+](=O)[O-]`, the result was inactive.
The same measure, in the same setting: as for `Nc1cnn(-c2ccccc2)c(=O)c1Cl`, the entry is “inactive”; as for `O=c1n(Cl)c(=O)n(Cl)c(=O)n1Cl`, “inactive”; as for `CC(C)Nc1nc(Cl)nc(NC(C)C)n1`, “inactive”.
For `COC(=O)NC(=S)Nc1ccccc1NC(=S)NC(=O)OC`, the compound was called inactive.
As for `CC(C)N1C(=O)N(c2ccccc2)CSC1=NC(C)(C)C`, the call was inactive.
Consider `Nc1c(Cl)c(Cl)nc(C(=O)O)c1Cl`, for which the AC50 is 14.3 µM (active).
For `CCCC(=NOCC)C1=C(O)CC(CC(C)SCC)CC1=O` (centres undefined), the result was inactive.
`CCOP(=S)(OCC)Oc1nc(Cl)n(C(C)C)n1`: the outcome was inactive.
For the compound `Cc1cc(C)nc(Nc2ccccc2)n1`, the result was inactive.
Consider `CCOP(=O)(OCC)Oc1nc(Cl)c(Cl)cc1Cl`, for which the compound was classed as inactive.
`CNC(=O)N(C)c1nnc(C(C)(C)C)s1`: the outcome was inactive.
The same measure, in the same setting: to `CC(C)N1C(=O)c2ccccc2NS1(=O)=O` belongs “inactive”; to `COP(=S)(OC)Oc1ccc([N+](=O)[O-])c(C)c1`, “inactive”.
Same read-out and setting: to `CCOc1nc(C(Cl)(Cl)Cl)ns1` belongs “inactive”.
With `CCSC(=O)N1CCCCCC1`, the compound was called inactive.
The same measure, in the same setting: as for `CCOc1nc(F)cc2nc(S(=O)(=O)Nc3c(Cl)cccc3Cl)nn12`, the entry is “inactive”; as for `CS(=O)(=O)c1cc(C(F)(F)F)ccc1C(=O)c1cnoc1C1CC1`, “inactive”.
Still for that read-out and setting: as for `COCC(C)N(C(=O)CCl)c1c(C)csc1C` (centres undefined), the entry is “inactive”; as for `CCC(C)n1c(=O)[nH]c(C)c(Br)c1=O` (centres undefined), “inactive”; as for `Clc1cccc(C(Cl)(Cl)Cl)n1`, “inactive”.
